Screening data deposited in PubChem BioAssay by several laboratories.
Rv3671c inh: Rv3671c serine protease inhibitors, primary screen, biochemical, fluorescence polarization, M. tuberculosis H37Rv. inhibition, % at 5.96 µM. AID 2606, 2010. P9WHR9. 320,000 tested, 0.048% active; in the data active means inhibition above about 38%;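 further: extracellular domain of Rv3671c used as enzyme; 0% = enzyme with DMSO and 100% = no enzyme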
Target sequence (P9WHR9 whole entry, looked up, the tested form may be a part): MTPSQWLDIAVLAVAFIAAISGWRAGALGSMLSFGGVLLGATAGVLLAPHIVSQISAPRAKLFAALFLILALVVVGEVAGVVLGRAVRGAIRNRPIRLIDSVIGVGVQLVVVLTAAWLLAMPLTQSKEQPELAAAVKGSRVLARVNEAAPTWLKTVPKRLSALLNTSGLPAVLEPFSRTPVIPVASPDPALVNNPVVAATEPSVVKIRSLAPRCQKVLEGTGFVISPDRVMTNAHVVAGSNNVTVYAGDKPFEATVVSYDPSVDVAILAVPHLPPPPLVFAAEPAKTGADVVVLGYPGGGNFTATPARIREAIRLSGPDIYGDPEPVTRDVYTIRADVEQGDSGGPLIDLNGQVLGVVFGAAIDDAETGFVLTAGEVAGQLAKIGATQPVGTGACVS
Mtb bLac sens: beta-lactam sensitization of Mtb H37Rv, H37Rv; 330,000 tested, 0.27% active; M. tuberculosis H37Rv growth with meropenem, percent inhibition; inhibition, % at 25 µM; call rule not given here;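 further: growth measured after seven days incubation then overnight dye step; 0% = bacteria only wells and 100% = bacteria with antibiotic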
GDH-TPI counter: GDH-TPI coupling enzyme inhibitors, primary screen, artefact control for M. tuberculosis FBA inhibitor project, biochemical, absorbance, full deck | GDH-TPI coupled enzyme counterscreen, NADH absorbance | inhibition, % at 4.8 µM | 360,000 tested, 1.2% active | AID 588335, 2011; in the data active means inhibition above about 30%;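 further: 0% = DMSO wells and 100% = wells lacking the enzyme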
UGM FP inh: M. tuberculosis UGM enzyme inhibitors, primary screen, biochemical, fluorescence polarization, single point | UDP-galactopyranose mutase (Mycobacterium tuberculosis (strain ATCC 25618 / H37Rv)), … | purified UGM, fluorescence polarization probe displacement | inhibition, % at 10 µM | 320,000 tested, 0.06% active; in the data active means inhibition above about 10%, passing the limit was not always enough
RecA splice inh: Mtb RecA intein splicing inhibitors, primary screen, biochemical, fluorescence, HTS. cell-free RecA intein splicing. inhibition, % (concentration not given with the values). 290,000 tested, 0.75% active. AID 2221, 2009; in the data active means inhibition above about 30%;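 further: 0% = vehicle wells and 100% = reference inhibitor control wells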
FBA Mtb inh: Mtb FBA enzyme inhibitors, primary screen, biochemical, fluorescence, strain H37Rv. Fructose-bisphosphate aldolase (Mycobacterium tuberculosis (strain ATCC 25618 / H37Rv)), …. purified M. tuberculosis FBA, fluorescence read-out. inhibition, % at 1 µM. 360,000 tested, 2.3% active. AID 588726, 2011; in the data active means inhibition above about 27%;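 further: 0% = vehicle and 100% = reference inhibitor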
* = called active by the depositor. An excerpt weighted towards active compounds, which were near 4% of everything screened.

For Cc1cc(C(=O)NC2CCCc3c2cnn3-c2ccc(C(C)(C)C)cc2)n[nH]1 (stereo not drawn) the results were Rv3671c inh -7.8, Mtb bLac sens 72.2, GDH-TPI counter 2.5, UGM FP inh 0.1, RecA splice inh 2.0 and FBA Mtb inh 0.6.
Screening CCn1c(SCC(=O)NCCc2ccccc2)nc2sc3c(c2c1=O)CCN(C)C3 returned Rv3671c inh -2.3, Mtb bLac sens -4.1, GDH-TPI counter 34.7*, UGM FP inh 1.9, RecA splice inh -7.1 and FBA Mtb inh 17.4.
`COc1cc(F)cc(-c2ccc3c(c2)c(C#Cc2ccsc2)c(-c2cc(OC)cc(OC)c2)n3C)c1` gave Rv3671c inh -2.4, Mtb bLac sens -10.4, GDH-TPI counter 31.4*, UGM FP inh 2.9 and FBA Mtb inh 13.9.
`O=C(N/N=C/c1ccc(-c2cccc(C(F)(F)F)c2)o1)c1cccc(F)c1` gave Rv3671c inh -19.2, Mtb bLac sens 91.9, GDH-TPI counter 44.0*, UGM FP inh 0.5, RecA splice inh -60.6 and FBA Mtb inh 2.6.
For CS(=O)(=O)c1ccc2nc(NC(=O)c3ccc(=O)[nH]c3)sc2c1 the results were Rv3671c inh -0.2, Mtb bLac sens 1.4, GDH-TPI counter 82.6*, UGM FP inh 1.6, RecA splice inh -8.7 and FBA Mtb inh -0.5.
CCCC(C)Sc1nc2c([nH]1)c(=S)n(C)c(=O)n2C (stereo not drawn) was read as GDH-TPI counter 35.3* and FBA Mtb inh -1.5.
`COc1ccc2cc3cc(C(=O)NCCCN4CCC(C)CC4)oc3nc2c1` gave Rv3671c inh 5.9, Mtb bLac sens -1.4, GDH-TPI counter 32.3*, UGM FP inh 5.8, RecA splice inh -7.7 and FBA Mtb inh active.
For CC(C)[C@H](NC(=O)OCc1ccccc1)C(=O)N[C@@H](Cc1c[nH]c2ccccc12)C(=O)O the results were Rv3671c inh -0.8, Mtb bLac sens -8.7, GDH-TPI counter -1.7, UGM FP inh 0.0, RecA splice inh 0.9 and FBA Mtb inh -3.6.
For CC(=O)Oc1ccc2cc(-c3cccnc3)c(=O)oc2c1 the results were GDH-TPI counter 15.8 and FBA Mtb inh active.
For CN(C)NC(=O)c1cccc(Cl)c1 the results were Rv3671c inh 2.9, Mtb bLac sens -10.2, GDH-TPI counter 9.6, UGM FP inh -2.3, RecA splice inh 0.4 and FBA Mtb inh 2.0.
`O=C(N/N=C/C=C\c1ccccc1)c1cnccn1` gave Rv3671c inh 3.2, Mtb bLac sens 0.5, GDH-TPI counter 24.9, UGM FP inh 3.1, RecA splice inh -0.2 and FBA Mtb inh -1.9.
`Cc1noc(C)c1NC(=O)Nc1ccc2c(c1)CC(=O)N([C@H](C)CO)C[C@@H](C)[C@H](CN(C)CC1CCCCC1)O2` gave Rv3671c inh 1.1, Mtb bLac sens 7.2, GDH-TPI counter 9.9, UGM FP inh -2.0 and FBA Mtb inh 5.2.
`Cc1cccc(C)c1NC(=O)Cc1cccs1` gave Rv3671c inh 1.0, Mtb bLac sens 1.3, GDH-TPI counter 8.1, UGM FP inh -0.8, RecA splice inh 0.7 and FBA Mtb inh -1.8.
For Nc1ccc(Oc2ncccn2)cc1 the results were Rv3671c inh -3.7, Mtb bLac sens 4.0, GDH-TPI counter 2.9, UGM FP inh -3.3, RecA splice inh 51.3* and FBA Mtb inh 1.2.
Cc1cc(C(=O)COC(=O)C23CC4CC(CC(O)(C4)C2)C3)c(C)n1C was read as Rv3671c inh 3.8, Mtb bLac sens -1.2, GDH-TPI counter 6.1, UGM FP inh -0.3 and FBA Mtb inh 3.1.
CCCc1cc(=O)n2[nH]c(C)c(-c3ccccc3OC)c2n1 was read as GDH-TPI counter 1.8 and FBA Mtb inh -1.8.
